From PubChem BioAssay AID1578 (Sanford-Burnham Center for Chemical Genomics, 2009) come the findings set out here.

Hit rate of the full screen: of about 290,000 compounds, about 3,000 (1%) were called active. This is one part of a sample in which actives are shown more often than they occur. A number with no mark means an inactive call. Cut-off read from the data, not from the text of the source: active = inhibition mostly above about 36% (no sharp cut-off); inactive = mostly below about 34%.

A short description of the experiment: NOD1 signaling inhibitors, primary screen, cell-based, luminescence, uHTS (AID 1578).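 Note: HEK-293T reporter cells stimulated with the NOD1 agonist gamma-tri-DAP.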 The settings on record: NOD1-driven NF-kB luciferase reporter cells, at 4 µM, hits give high values. For orientation: Reporter assays use an easily measured gene product as a stand-in for the process of interest.
Turning to `CN1Cc2c(N3CCOCC3)nc3sc(C#N)c(N)c3c2CC1(C)C`, the inhibition was -1.3%.
For `CCCCCCCCCCCC(=O)NC(C(=O)O)C(O)c1ccccc1` (stereo not drawn), the inhibition was 55.2% (active).
Turning to `CCOC(=O)C1CCCN(C2=NC(=O)/C(=C/c3ccc(OC)cc3)S2)C1` (stereo not drawn), the inhibition was -6.7%.
As for `CCCCN(Cc1ccccc1)c1ncnc2nc[nH]c12`, the inhibition is -41%.
Take `O=C(CSc1nc2ccccc2s1)c1ccc(O)cc1O`: the inhibition is 0.6%.
As for `COC(=O)Cc1[nH]n(-c2nc3ccccc3s2)c(=O)c1C(C)=O`, the inhibition is -16.2%.
As to `CCCCCn1c(=O)[nH]c2cc(C(=O)N3CCN(CC)CC3)ccc2c1=O`, the inhibition is -4%.
Turning to `COc1ccc(NC(=O)CC(C(=O)O)N2CCCCC2)cc1` (stereo not drawn), the inhibition was 2.5%.
With `CC(C)NC(=O)CC(=O)N/N=C\c1ccccc1C(=O)O`, the inhibition was -33.7%.
For the molecule `C=CCn1c(CSc2ccccc2[N+](=O)[O-])n[nH]c1=S`, the inhibition was -1.6%.
With `COc1ccc(-c2nc(CN3CCC(C(=O)N4CCOCC4)CC3)c(C)o2)cc1OC` the figure was -6.6%; with `CC1COc2ccccc2N1C(=O)c1ccccc1Cl` (stereo not drawn), 4.6%.
Turning to `Cc1ccc(C)n1-n1c(C)nc2sc(-c3ccccc3)cc2c1=O`, the inhibition is -14.6%.
With `COc1ccc(-c2nc3cc(C)ccn3c2NCc2ccc3c(c2)OCO3)cc1` the figure was 48.5% (active); with `COc1cc2c(cc1OC)C(c1ccc(-c3ccc(Cl)c(Cl)c3)o1)=NCC2`, 63.1%.
Turning to `CN1/C(=C\C(=O)C[n+]2ccc3ccccc3c2)C(C)(C)c2ccccc21`, the inhibition was 47% (active).
As for `C/C(=N\Nc1ccc(Cl)cc1)c1ccccn1`, the inhibition was -119%.
Take `CN(CCO)S(=O)(=O)c1ccc2c(c1)C(=NO)c1cc(S(=O)(=O)N(C)CCO)ccc1-2`: the inhibition is -16%.
Regarding `COc1ccc(NC(=O)Nc2nnc(-c3ccco3)s2)cc1`, the inhibition is -7.3%.
For `CCC(C)(C)c1ccc(OCC(=O)N(C)C)c(C(C)(C)CC)c1`, the inhibition is 26.1%.
For `CCOC(=O)C(=Cc1c[nH]c2ccc(S(=O)(=O)N(C)C)cc12)C(=O)OCC`, the inhibition is 43.9% (active).
Turning to `Brc1cc(Br)c2nc3c(cc2c1)CCC3`, the inhibition is -13.3%.
With `COc1ccccc1/C=C/C(C)=O`, the inhibition is -47.2%.
Turning to `CCCCNS(=O)(=O)c1ccc2nc(SCC(=O)c3ccc(C#N)cc3)[nH]c2c1`, the inhibition is -14.8%.
On to `CCC(C)(C(=O)NC1CCCCC1)N(C(=O)CNC(C)=O)c1c(C)n(C)n(-c2ccccc2)c1=O` (stereo not drawn), for which the inhibition is -13.9%.
For `CCc1nc(SCC(=O)N2CCC(Cc3ccccc3)CC2)c2c(=O)n(C)c(=O)n(C)c2n1`, the inhibition was 34%.
In the case of `COc1ccc(OC)c(C(=O)NC2CC(C)(C)Cc3c2cnn3-c2ccccc2)c1` (stereo not drawn), the inhibition was 53.9% (active).
Take `CCn1cc(C(=O)OCC(=O)c2cc(C)n(-c3cccc(C(F)(F)F)c3)c2C)c(=O)c2ccc(C)nc21`: the inhibition is 62.7% (active).
With `Cc1ccc(Nc2c(-c3ccc(C)o3)nc3cnccn23)cc1`, the inhibition was -9.7%.
For `CC(=O)Nc1ccc(S(=O)(=O)N/N=C/c2cccnc2)cc1`, the inhibition was -27.3%.
Regarding `Cc1ccc2c(c1)c1c(n2CC(O)Cn2ccnc2C)C(=O)CCC1` (stereo not drawn), the inhibition is -18.6%.
In the case of `Cc1cccnc1Nc1ncnc(N)c1[N+](=O)[O-]`, the inhibition is -32%.
For the molecule `CCOC(=O)c1ccccc1Nc1cn(C(C)=O)c2ccccc12`, the inhibition is -3.8%.
Consider `CCN(CC)C(=S)SC1CCCCN(C(=O)c2ccccc2)C1=O` (stereo not drawn), for which the inhibition was 65.6% (active).
Turning to `C/C(CCc1ccc2c(c1)OCO2)=N\N=C1\NC(=O)CC(C(=O)Nc2ccc(Cl)cc2)S1` (stereo not drawn), the inhibition was 3.3%.
Regarding `CCn1c(=O)c([N+](=O)[O-])c(Cl)c2ccccc21`, the inhibition was 61.2% (active).
`Cc1ccc(S(=O)(=O)C(C#N)c2nc3ccccc3nc2OCCO)cc1` (stereo not drawn): the inhibition was -27.7%.
To `O=C(N/N=C/c1cccc2nccnc12)c1ccccc1O` belongs 6%; to `Cc1oncc1C(=O)N1CCCC(CO)(Cc2ccc(F)cc2F)C1` (stereo not drawn), -6.9%.
To `NC(=O)c1ccccc1NC(=O)c1ccccc1S(=O)(=O)c1ccccc1[N+](=O)[O-]` belongs -18.3%.
Take `Cn1c(=O)c2c(nc(N/N=C/c3ccc(OC(=O)c4ccco4)cc3)n2Cc2ccccc2)n(C)c1=O`: the inhibition is 26.6%.
In the case of `Cc1nn(C(C)(C)C)c(OC(=O)c2ccco2)c1Sc1ccccc1`, the inhibition was -2.8%.
Consider `CCN(CC)c1nc2c(c(=O)[nH]c(=O)n2C)n1CCCc1ccccc1`, for which the inhibition was -13.8%.
Turning to `COc1ccccc1OCc1n[nH]c(=S)n1Cc1ccccc1`, the inhibition is -18.7%.
For `COc1ccc(C(=O)C(OC(=O)CNC(=O)c2ccco2)c2ccccc2)cc1` (stereo not drawn), the inhibition was -7.7%.
Consider `CCC(C)N1C(=O)CCC1C(=O)N1CCN(c2ccccc2F)CC1` (stereo not drawn), for which the inhibition was 2.8%.
With `Cc1ccc(S(=O)(=O)NC(CN2CCOCC2)=NCCNS(=O)(=O)c2ccccc2)cc1` the figure was 31.6%; with `Cc1nc2ccc(Cl)cn2c1C(=O)NN`, -35.5%; with `Oc1ccc(Nc2nc(-c3ccc(O)cc3)cs2)cc1`, -23.2%.
Turning to `CCc1c(C)nc(SCC(=O)N2CCCCC2CC)[nH]c1=O` (stereo not drawn), the inhibition was -11.1%.
Take `NC(=O)c1ccccc1NC(=O)Cc1cccs1`: the inhibition was -10.4%.
Turning to `Cc1nn2c(SCC(=O)c3cccs3)cc(C(C)(C)C)nc2c1-c1ccccc1`, the inhibition was 5.2%.
As to `C/C(=N\NC(=O)c1c[nH]c2ccccc12)c1ccccn1`, the inhibition was -30.8%.
In the case of `COc1ccc2cc(C#N)c(Cl)nc2c1`, the inhibition is -29.7%.
`c1ccc2c(CSc3ncnc4nc[nH]c34)cccc2c1`: the inhibition is 71.3% (active).
With `O=C1NC(=O)C2C1C(c1ccccc1)N1C3C(=O)NC(=O)C3C(c3ccccc3)N21` (stereo not drawn) the figure was 6.2%.
Turning to `O=C(N/N=C/c1ccoc1)c1ccccc1`, the inhibition is 20.3%.
Turning to `CCc1c(C)nc2ncnn2c1NCCc1ccc(Cl)cc1`, the inhibition is 57.5% (active).
With `CC(C)(C)c1cc(NC(=O)Nc2ccc(Br)cc2Cl)no1` the figure was -19.7%; with `COc1ccc(N(C(=O)c2ccco2)C(C(=O)NC2CCCC2)c2cccs2)cc1OC` (stereo not drawn), 2.7%.
With `Cc1ccc2nc(NC(=O)c3ccc(OCC4CCCO4)cc3)sc2c1` (stereo not drawn), the inhibition was 3.2%.
In the case of `CCN(CC1CCCN(CCc2cccc(F)c2)C1)C(=O)c1ccc(CSC)o1` (stereo not drawn), the inhibition was -11%.
As for `NC(=Nc1ccc(Cl)cc1)c1ccccc1`, the inhibition was -49%.
Regarding `COc1cc(/C=C/C(=O)c2ccc3c(c2)OCO3)cc(Cl)c1O`, the inhibition is 13.2%.
With `Cc1cc(C(=O)COC(=O)c2ccccc2O)c(C)n1Cc1cccs1`, the inhibition is 99.2% (active).
As to `CC(=O)C1=C(O)C(=O)N(Cc2ccco2)C1c1cccc(F)c1` (stereo not drawn), the inhibition was -28%.
As to `CCCO/N=C1/C(=O)N(c2ccccc2)c2ccccc21`, the inhibition was 6.1%.
On to `COc1ccc(OC)c2c1C(=O)c1ccccc1C2=O`, for which the inhibition was -6.7%.
To `CCS(=O)(=O)n1nc(-c2ccccc2)nc1NCc1ccco1` belongs -33.3%; to `CCOc1ccc2nc(SC3CC(=O)N(c4ccc(OC)cc4)C3=O)sc2c1` (stereo not drawn), 15.3%.
To `O=C(N/N=C/c1ccc(O)cc1)c1ccc(NC(=O)c2ccccc2Br)cc1` belongs -3.3%; to `COc1cc(/C=N\NC(=O)c2ccc(-c3ccccc3)cc2)ccc1OCC(N)=O`, -24.5%; to `Cc1cc(NC(=O)CC(F)(F)F)n(-c2ccccc2)n1`, -13.5%.
As to `COc1cc(/C=C2\CCOC2=O)cc(OC)c1OC`, the inhibition was -9.9%.
To `O=C(NCc1ccco1)c1c[nH]c2ccc(S(=O)(=O)N3CCOCC3)cc2c1=O` belongs -21.1%; to `CC(SCC(=O)O)c1nc2ccccc2[nH]1` (stereo not drawn), 10.8%.
To `CCCn1c(C)nc2cc(Cl)c(N3CCN(c4nc(-c5ccc(C)cc5)cs4)CC3)cc21` belongs 23.3%; to `NC(=O)COC(=O)c1ccc(NS(=O)(=O)c2ccc3c(c2)OCCO3)cc1`, -9.9%.
Regarding `O=C(c1cc2sccc2n1Cc1ccccc1)N1CCCc2ccccc21`, the inhibition is 34.8% (active).
Consider `COc1cc(COc2ccc3c(C)c(CCC(=O)O)c(=O)oc3c2)cc(OC)c1OC`, for which the inhibition is -4.2%.
`O=C(Cc1cccs1)NNC(=S)NCc1ccco1`: the inhibition was -26.1%.
As for `CCCOc1c(Br)cc(/C=N/O)cc1OC`, the inhibition is 6%.
As to `Cc1ccc(CNC(=O)CCS(=O)(=O)c2cc3c(cc2Cl)NC(=O)CO3)o1`, the inhibition is -10.7%.
Turning to `CCCCCCN1Cc2ccccc2C1`, the inhibition was 5.4%.
With `CCC(=O)Nc1cc2nn(-c3ccc(OC)cc3)nc2cc1C` the figure was -20%; with `CNc1nc2ccccc2n1N`, 47%.
Take `COc1ccc(/C=C/C(=O)c2ccc(NC3=NCCCS3)cc2)cc1OC`: the inhibition is 44.3% (active).
To `Cc1ccc(C(=O)N/C(=C\c2cccc([N+](=O)[O-])c2)C(=O)OCN2C(=O)c3ccccc3C2=O)cc1` belongs -36.4%; to `O=C(Nc1ccc(O)cc1)c1cc2ccccc2c(=O)s1`, -2.1%.
As to `Clc1ccccc1N1CCN(c2ncnc3nc[nH]c23)CC1`, the inhibition is -13.5%.
On to `C=CCc1cccc(/C=N/NC(=O)C(C)Nc2ccc(C)cc2)c1O` (stereo not drawn), for which the inhibition is 30.7%.
On to `COc1cccc(-c2nc(CS(=O)CC(=O)NCc3ccccc3)c(C)o2)c1` (stereo not drawn), for which the inhibition is -4.3%.
As to `COc1cc(SC)ccc1C(=O)Nc1nc(C)cc(C)n1`, the inhibition is -19.1%.
With `Fc1ccccc1/C=C1\CCCC2=C1Nc1ncnn1C2c1ccccc1F` (stereo not drawn), the inhibition is 91% (active).
With `CC(=O)c1ccc(NCC2COc3ccccc3O2)c([N+](=O)[O-])c1` (stereo not drawn) the figure was -11.7%.
Regarding `Cc1cc(NC(=O)Nc2ccc(Cl)cc2)n(C)n1`, the inhibition was -7.2%.
In the case of `c1ccc(-c2noc(-c3cccnc3)n2)nc1`, the inhibition is -11.3%.
Take `O=C1C=C(c2ccccc2)C[C@H](c2cccs2)[C@H]1n1cnc([N+](=O)[O-])c1`: the inhibition was -24.8%.

One may read the inhibition as the change of the read-out against control, counted positive when it falls.
